{"source": "PubChem BioAssay", "key": {"[1]": {"biological_target": "6-phosphogluconate dehydrogenase, decarboxylating (Homo sapiens) (UniProt P52209)", "sequence (P52209 whole entry, looked up)": "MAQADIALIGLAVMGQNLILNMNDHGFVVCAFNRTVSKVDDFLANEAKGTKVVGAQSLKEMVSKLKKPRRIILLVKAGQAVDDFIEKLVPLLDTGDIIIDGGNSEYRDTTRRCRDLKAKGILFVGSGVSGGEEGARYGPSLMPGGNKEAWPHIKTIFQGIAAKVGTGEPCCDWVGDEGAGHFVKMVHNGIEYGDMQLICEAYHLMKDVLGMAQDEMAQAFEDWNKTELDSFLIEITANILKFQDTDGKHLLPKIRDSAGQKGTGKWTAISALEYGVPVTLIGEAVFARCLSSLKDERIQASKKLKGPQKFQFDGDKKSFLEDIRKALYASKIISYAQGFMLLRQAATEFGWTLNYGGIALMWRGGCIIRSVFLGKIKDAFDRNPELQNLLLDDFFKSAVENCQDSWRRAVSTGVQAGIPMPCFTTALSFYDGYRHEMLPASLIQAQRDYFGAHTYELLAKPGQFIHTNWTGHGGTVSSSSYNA", "test": "inhibition of human phosphogluconate dehydrogenase – biochemical, recombinant enzyme, NADPH absorbance, primary screen (AID 1159550;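 active means at least 20% inhibition of 6-phosphogluconate dehydrogenase activity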)", "settings": "recombinant 6PGD, NADPH absorbance 341 nm; at 10 µM; stronger effect = higher value"}, "[2]": {"test": "EMT-state selective cytotoxicity in co-culture – imaging, PC-3E GFP, TEM4-18 mCherry, primary screen (AID 1345086);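 on all read-outs here: cells exposed to compound for 72 h before imaging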;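 on red/green cell ratio (normalised): normalised mesenchymal count divided by normalised epithelial count so high means epithelial killing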", "settings": "PC-3E GFP / TEM4-18 mCherry co-culture, imaging cell counts, at 1 µM; for red/green cell ratio (normalised): actives lie on both sides, counts scaled to control wells, 1 = unselective"}, "[3]": {"biological_target": "Mitogen-activated protein kinase 7 (Homo sapiens) (UniProt Q13164)", "sequence (Q13164 whole entry, looked up, the tested form may be a part)": "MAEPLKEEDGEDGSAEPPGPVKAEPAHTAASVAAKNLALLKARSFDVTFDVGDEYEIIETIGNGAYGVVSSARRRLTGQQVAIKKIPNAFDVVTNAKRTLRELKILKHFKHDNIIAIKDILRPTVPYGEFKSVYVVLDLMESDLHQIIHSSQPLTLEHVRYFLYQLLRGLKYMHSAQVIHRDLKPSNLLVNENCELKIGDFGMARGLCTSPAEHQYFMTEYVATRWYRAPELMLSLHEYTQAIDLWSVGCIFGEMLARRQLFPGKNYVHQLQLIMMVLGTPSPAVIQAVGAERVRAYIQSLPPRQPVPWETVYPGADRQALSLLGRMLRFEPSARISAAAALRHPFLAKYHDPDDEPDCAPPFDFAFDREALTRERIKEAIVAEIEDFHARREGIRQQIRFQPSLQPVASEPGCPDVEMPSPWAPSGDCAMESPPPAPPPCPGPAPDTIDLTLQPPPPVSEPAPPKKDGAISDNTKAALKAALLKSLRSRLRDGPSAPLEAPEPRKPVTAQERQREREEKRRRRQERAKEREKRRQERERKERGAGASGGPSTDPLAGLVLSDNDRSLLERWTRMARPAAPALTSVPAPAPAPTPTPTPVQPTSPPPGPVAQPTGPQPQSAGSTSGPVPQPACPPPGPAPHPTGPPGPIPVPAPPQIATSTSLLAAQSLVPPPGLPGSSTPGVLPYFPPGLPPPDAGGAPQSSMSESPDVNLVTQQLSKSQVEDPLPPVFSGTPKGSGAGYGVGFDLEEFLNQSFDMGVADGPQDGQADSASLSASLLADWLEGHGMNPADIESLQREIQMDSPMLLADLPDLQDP", "test": "Gal4-ERK5 driven luciferase induction – cell-based, HTS, primary screen (AID 1508626;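 active means luciferase signal above three times the same-plate solvent-only control wells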;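 further: luciferase driven by Gal4-ERK5 fusion binding five Gal4 sites before minimal TATA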)", "settings": "HeLa Gal4-ERK5 transactivation, 18 h, at 5 µM, stronger effect = higher value"}, "[4]": {"settings": "measured here: epithelial PC-3E GFP cell survival"}, "[5]": {"settings": "measured here: mesenchymal TEM4-18 mCherry cell survival"}}, "note": "Several values for one entry are separate records, joined by “and”; a condition that tells them apart may be missing. Identical values can stand only once. Activity calls are given as the source filed them.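 How the source made its calls, unless noted: active means compounds killing one labelled cell type while sparing the other, by normalised counts and ratio limits, not self-fluorescent; inactive means the rest.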"}
{"smiles": "CC12CCC3C(CC3(C)C)C(C)(CCC1=O)O2", "note": "(stereo not given)", "values": [{"measurement": "inhibition", "setting": "[1]", "value": "11.8% (inactive)"}, {"measurement": "red/green cell ratio (normalised)", "setting": "[2]", "value": "1.12 (inactive)"}, {"measurement": "normalised cell number", "setting": "[2]; [4]", "value": 0.97}, {"measurement": "normalised cell number", "setting": "[2]; [5]", "value": 1.09}, {"measurement": "luciferase signal", "setting": "[3]", "value": "60 AU (inactive)"}]}
{"smiles": "O=C(O)c1nc2cc(Cl)c(Cl)cc2[nH]c1=O", "values": [{"measurement": "inhibition", "setting": "[1]", "value": "-11.6% (inactive)"}, {"measurement": "red/green cell ratio (normalised)", "setting": "[2]", "value": "0.95 (inactive)"}, {"measurement": "normalised cell number", "setting": "[2]; [4]", "value": 1.19}, {"measurement": "normalised cell number", "setting": "[2]; [5]", "value": 1.12}, {"measurement": "luciferase signal", "setting": "[3]", "value": "36 AU (inactive)"}]}
{"smiles": "COc1ccc(-c2cc(=O)c3c(OC(C)=O)cc(OC(C)=O)cc3o2)cc1", "values": [{"measurement": "inhibition", "setting": "[1]", "value": "-1.6% (inactive)"}, {"measurement": "red/green cell ratio (normalised)", "setting": "[2]", "value": "0.89 (inactive)"}, {"measurement": "normalised cell number", "setting": "[2]; [4]", "value": 1.06}, {"measurement": "normalised cell number", "setting": "[2]; [5]", "value": 0.95}, {"measurement": "luciferase signal", "setting": "[3]", "value": "60 AU (inactive)"}]}
{"smiles": "CC1=C2C(O)C(=O)OC3CC4C(C)(C)C(=O)C=C[C@]4(C)C(CC1)[C@]23C", "note": "(stereo not given in full)", "values": [{"measurement": "inhibition", "setting": "[1]", "value": "-6.52% (inactive)"}, {"measurement": "red/green cell ratio (normalised)", "setting": "[2]", "value": "1.05 (inactive)"}, {"measurement": "normalised cell number", "setting": "[2]; [4]", "value": 0.98}, {"measurement": "normalised cell number", "setting": "[2]; [5]", "value": 1.02}, {"measurement": "luciferase signal", "setting": "[3]", "value": "144 AU (active)"}]}
{"smiles": "C=C1CCC2C(CC2(C)C)C(=O)CCC1O", "note": "(stereo not given)", "values": [{"measurement": "inhibition", "setting": "[1]", "value": "28.4% (active)"}, {"measurement": "red/green cell ratio (normalised)", "setting": "[2]", "value": "1.02 (inactive)"}, {"measurement": "normalised cell number", "setting": "[2]; [4]", "value": 0.93}, {"measurement": "normalised cell number", "setting": "[2]; [5]", "value": 0.96}, {"measurement": "luciferase signal", "setting": "[3]", "value": "132 AU (inactive)"}]}
{"smiles": "OC[C@H]1O[C@@H](n2cnc3c(NCc4ccco4)ncnc32)[C@H](O)[C@@H]1O", "values": [{"measurement": "inhibition", "setting": "[1]", "value": "3.79% (inactive)"}, {"measurement": "red/green cell ratio (normalised)", "setting": "[2]", "value": "1.48 (inactive)"}, {"measurement": "normalised cell number", "setting": "[2]; [4]", "value": 0.37}, {"measurement": "normalised cell number", "setting": "[2]; [5]", "value": 0.55}, {"measurement": "luciferase signal", "setting": "[3]", "value": "40 AU (inactive)"}]}
{"smiles": "CC(=O)Oc1ccc(O)cc1", "values": [{"measurement": "inhibition", "setting": "[1]", "value": "4.32% (inactive)"}, {"measurement": "red/green cell ratio (normalised)", "setting": "[2]", "value": "1.07 (inactive) and 1.15 (inactive)"}, {"measurement": "normalised cell number", "setting": "[2]; [4]", "value": "1.01 and 1.05"}, {"measurement": "normalised cell number", "setting": "[2]; [5]", "value": "1.08 and 1.21"}, {"measurement": "luciferase signal", "setting": "[3]", "value": "88 AU (inactive)"}]}
{"smiles": "C=CCSCC=C", "values": [{"measurement": "inhibition", "setting": "[1]", "value": "-1.41% (inactive)"}, {"measurement": "red/green cell ratio (normalised)", "setting": "[2]", "value": "1.04 (inactive)"}, {"measurement": "normalised cell number", "setting": "[2]; [4]", "value": 1.02}, {"measurement": "normalised cell number", "setting": "[2]; [5]", "value": 1.06}, {"measurement": "luciferase signal", "setting": "[3]", "value": "20 AU (inactive)"}]}
{"smiles": "CCCCCC(=O)Cc1cc(O)cc(O)c1C(=O)Oc1cc(CC(=O)CCCCC)c(C(=O)O)c(OC)c1", "values": [{"measurement": "inhibition", "setting": "[1]", "value": "6.8% (inactive)"}, {"measurement": "red/green cell ratio (normalised)", "setting": "[2]", "value": "1.08 (inactive)"}, {"measurement": "normalised cell number", "setting": "[2]; [4]", "value": 0.95}, {"measurement": "normalised cell number", "setting": "[2]; [5]", "value": 1.03}, {"measurement": "luciferase signal", "setting": "[3]", "value": "160 AU (inactive)"}]}
{"smiles": "O=C(Oc1cc(O)cc2c1C[C@@H](OC(=O)c1cc(O)c(O)c(O)c1)[C@@H](c1cc(O)c(O)c(O)c1)O2)c1cc(O)c(O)c(O)c1", "values": [{"measurement": "inhibition", "setting": "[1]", "value": "10.8% (inactive)"}, {"measurement": "red/green cell ratio (normalised)", "setting": "[2]", "value": "1.04 (inactive)"}, {"measurement": "normalised cell number", "setting": "[2]; [4]", "value": 0.96}, {"measurement": "normalised cell number", "setting": "[2]; [5]", "value": 0.99}, {"measurement": "luciferase signal", "setting": "[3]", "value": "44 AU (inactive)"}]}
{"smiles": "O=C(O)c1cccc(O)c1O", "values": [{"measurement": "inhibition", "setting": "[1]", "value": "4.23% (inactive)"}, {"measurement": "red/green cell ratio (normalised)", "setting": "[2]", "value": "0.96 (inactive)"}, {"measurement": "normalised cell number", "setting": "[2]; [4]", "value": 1.23}, {"measurement": "normalised cell number", "setting": "[2]; [5]", "value": 1.19}, {"measurement": "luciferase signal", "setting": "[3]", "value": "20 AU (inactive)"}]}
{"smiles": "COc1cc2ccc(=O)oc2c(OC)c1OC", "values": [{"measurement": "inhibition", "setting": "[1]", "value": "1.65% (inactive)"}, {"measurement": "red/green cell ratio (normalised)", "setting": "[2]", "value": "0.93 (inactive)"}, {"measurement": "normalised cell number", "setting": "[2]; [4]", "value": 0.81}, {"measurement": "normalised cell number", "setting": "[2]; [5]", "value": 0.75}, {"measurement": "luciferase signal", "setting": "[3]", "value": "16 AU (inactive)"}]}
{"smiles": "O=C(O[C@@H]1Cc2c(O)cc(O)cc2O[C@@H]1c1ccc(O)c(O)c1)c1cc(O)c(O)c(O)c1", "values": [{"measurement": "inhibition", "setting": "[1]", "value": "5.78% (inactive)"}, {"measurement": "red/green cell ratio (normalised)", "setting": "[2]", "value": "0.99 (inactive)"}, {"measurement": "normalised cell number", "setting": "[2]; [4]", "value": 0.85}, {"measurement": "normalised cell number", "setting": "[2]; [5]", "value": 0.83}, {"measurement": "luciferase signal", "setting": "[3]", "value": "52 AU (inactive)"}]}
{"smiles": "Cc1cc(O)c(C=O)c2c1C(=O)Oc1c(C)c(O)c3c(c1O2)C(O)OC3=O", "note": "(stereo not given)", "values": [{"measurement": "inhibition", "setting": "[1]", "value": "7.31% (inactive)"}, {"measurement": "red/green cell ratio (normalised)", "setting": "[2]", "value": "0.95 (inactive)"}, {"measurement": "normalised cell number", "setting": "[2]; [4]", "value": 1.01}, {"measurement": "normalised cell number", "setting": "[2]; [5]", "value": 0.96}, {"measurement": "luciferase signal", "setting": "[3]", "value": "136 AU (inactive)"}]}
{"smiles": "O=C(CC(=O)c1ccccc1)c1ccccc1", "values": [{"measurement": "inhibition", "setting": "[1]", "value": "21.3% (active)"}, {"measurement": "red/green cell ratio (normalised)", "setting": "[2]", "value": "0.84 (inactive)"}, {"measurement": "normalised cell number", "setting": "[2]; [4]", "value": 1.16}, {"measurement": "normalised cell number", "setting": "[2]; [5]", "value": 0.97}, {"measurement": "luciferase signal", "setting": "[3]", "value": "80 AU (inactive)"}]}
{"smiles": "COc1cc(O)ccc1C(C)=O", "values": [{"measurement": "inhibition", "setting": "[1]", "value": "12.4% (inactive)"}, {"measurement": "red/green cell ratio (normalised)", "setting": "[2]", "value": "0.96 (inactive)"}, {"measurement": "normalised cell number", "setting": "[2]; [4]", "value": 0.95}, {"measurement": "normalised cell number", "setting": "[2]; [5]", "value": 0.91}, {"measurement": "luciferase signal", "setting": "[3]", "value": "124 AU (inactive)"}]}
{"smiles": "CC1=CC2C(CC1=O)C(C)=CCC2C(C)C", "note": "(stereo not given)", "values": [{"measurement": "inhibition", "setting": "[1]", "value": "2.64% (inactive)"}, {"measurement": "red/green cell ratio (normalised)", "setting": "[2]", "value": "1.21 (inactive)"}, {"measurement": "normalised cell number", "setting": "[2]; [4]", "value": 1.06}, {"measurement": "normalised cell number", "setting": "[2]; [5]", "value": 1.28}, {"measurement": "luciferase signal", "setting": "[3]", "value": "24 AU (inactive)"}]}
